Test [1] in a line: NCI Yeast Anticancer Drug Screen. Data for the rad50 strain (AID 155).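 Further: 0% = growth of vehicle-only cultures of the same strain.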 The following applies: S. cerevisiae rad50 strain growth inhibition; at 50.0 µM; hits give high values. The gist of the method:
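Vehicle-treated cultures provide the reference for the growth inhibition reported for compound-exposed, repair-deficient yeast.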

A short description of test [2]: NCI Yeast Anticancer Drug Screen. Data for the mec2-1 strain (AID 157). The following applies: S. cerevisiae mec2-1 strain, at 50.0 µM, hits give high values. The gist of the method:
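Compounds were applied to mec2-1 yeast cells. Their growth was then compared with that of vehicle-treated cultures to give growth inhibition.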

The nature of test [3]: NCI Yeast Anticancer Drug Screen. Data for the sgs1 mgt1 strain (AID 161).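 Further: 0% = growth of cultures given vehicle only.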 As to conditions: S. cerevisiae sgs1 mgt1 strain, at 50.0 µM, hits give high values. Summed up: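 Compounds are added to genetically altered yeast, and growth is compared with cultures given vehicle alone to give percent inhibition.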
Test [4] is described as follows: NCI Yeast Anticancer Drug Screen. Data for the cln2 rad14 strain (AID 165).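 Further: 0% = growth equal to vehicle treated cultures.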 As to conditions: S. cerevisiae cln2 rad14 strain, at 50.0 µM, hits give high values. The gist of the method: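 Strain: cln2 rad14 yeast, altered in cell cycle control and DNA damage repair. Read-out: growth inhibition vs vehicle.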
The nature of test [5]: NCI Yeast Anticancer Drug Screen. Data for the bub3 strain (AID 167). As to conditions: S. cerevisiae bub3 mutant strain, at 50.0 µM, hits give high values. The gist of the method:
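Mutant yeast screening strain plus compound; vehicle-treated cultures serve as the 0% inhibition reference.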

Test [6] in a line: NCI Yeast Anticancer Drug Screen. Data for the mlh1 rad18 strain (AID 175). As to conditions: S. cerevisiae mlh1 rad18 strain growth inhibition; at 50.0 µM; hits give high values. Summed up:
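A repair-deficient yeast strain is exposed to test compound, and growth is scored relative to vehicle-treated controls.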

The structures appear in SMILES notation. The panel holds about 79,000 compounds, 15% with a hit somewhere; the sample as a whole holds those more often. Unmarked numbers belong to inactive results. Activity calls are given as the source filed them. No stated cut-off is given here; in the data, active means growth inhibition above about 70%; inactive means the rest.

Consider `CCCOC(=O)OCCC`, for which the growth inhibition was -9.8% in test [1]; -37.3% in test [2]; -4.9% in test [3]; 2.9% in test [4]; -31.8% in test [5]; -10.9% in test [6].
Take `NC(=O)c1ccc(Cl)cc1`: the growth inhibition in test [1] was 33%; in test [2], 14.2%; in test [3], 15.5%; in test [4], 14.4%; in test [5], -0.6%; in test [6] it was 2%.
Turning to `O=c1/c(=C/c2ccccc2[N+](=O)[O-])sc2nnc(-c3cccnc3)n12`, the growth inhibition in test [1] was 11.7%; in test [2], 6.45%; in test [3], 12.8%; in test [4] it was 21.1%; in test [5], 11.8%; in test [6], 1.4%.
In the case of `COc1ccc(/C=N/n2cnc3c(sc(=S)n3-c3ccccc3)c2=O)cc1`, the growth inhibition in test [1] is 23%; in test [2], 1.1%; in test [3] it was -8.45%; in test [4] it was -1.7%; in test [5], -23.7%; in test [6], 12.8%.
For the compound `COc1ccc(OC)c(/C=C/c2cnnc3ccccc23)c1`, the growth inhibition in test [1] is 12.6%; in test [2] it was 12.8%; in test [3] it was 19.2%; in test [4] it was -2.95%; in test [5] it was 6.75%; in test [6] it was 32%.
Regarding `Fc1cccc(Cl)c1/C=N\N=C1c2ccccc2-c2ccccc21`, the growth inhibition is -8.1% in test [1]; 21.9% in test [2]; -22.4% in test [3]; -20.1% in test [4]; -57.8% in test [5]; -15.8% in test [6].
With `Cc1cccc(N2CCC(O)C2)c1` (stereo not given), the growth inhibition in test [1] is -5.3%; in test [2] it was 7.25%; in test [3], -0.1%; in test [4], 9.35%; in test [5], -6.9%; in test [6], -21.1%.
Take `CCOC1=CC(=O)C(=O)c2ccccc21`: the growth inhibition is -1.05% in test [1]; -10.2% in test [2]; -5.8% in test [3]; -17.7% in test [4]; -0.55% in test [5]; 10.3% in test [6].
In the case of `CC(C)(CO[C@H]1C[C@H]2CC[C@@]1(C)C2(C)C)[N+](=O)[O-]`, the growth inhibition in test [1] is 25.4%; in test [2], -7%; in test [3], 50%; in test [4] it was -17.4%; in test [5], 12.9%; in test [6], 18.4%.
As to `C[N+](C)(N)Cc1csc(-c2ccc(Cl)cc2)n1`, the growth inhibition in test [1] is -31.3%; in test [2], -39.3%; in test [3] it was -12.7%; in test [4] it was -8.1%; in test [5] it was -24.6%; in test [6], -10.5%.
In the case of `CC1(Br)S(=O)(=O)OCCOS1(=O)=O`, the growth inhibition in test [1] was -23%; in test [2], -15.9%; in test [3] it was -12.3%; in test [4], 6.1%; in test [5], -24.2%; in test [6], -42.5%.
On to `CC(=O)CC(=O)NC(C)(C)C`, for which the growth inhibition is 16.6% in test [1]; -33% in test [2]; -16.4% in test [3]; -13.2% in test [4]; 2.85% in test [5]; 7.7% in test [6].
Turning to `COc1cc(Nc2cnc3ccc(C(F)(F)F)cc3n2)cc(OC)c1OC`, the growth inhibition in test [1] is -0.3%; in test [2] it was 4.9%; in test [3], 1.15%; in test [4] it was -0.8%; in test [5], -16.9%; in test [6], -3.5%.
As for `COc1cc(CN(c2ccccc2C(=O)O)S(=O)(=O)c2ccc(C)cc2)ccc1[N+](=O)[O-]`, the growth inhibition is 43.9% in test [1]; 2.65% in test [2]; 38.2% in test [3]; -19.6% in test [4]; -4.5% in test [5]; 35.6% in test [6].
Take `CC(=O)NC1=NC(=O)/C(=C/c2ccc(/C=C3/C(=O)N=C(NC(C)=O)N3C)cc2)N1C`: the growth inhibition in test [1] was -20.6%; in test [2], 11%; in test [3], 14.4%; in test [4], 35.6%; in test [5], -9.05%; in test [6], -27.2%.
For the compound `O=c1nc(OCCO)c([N+](=O)[O-])c(C(Cl)(Cl)Cl)[nH]1`, the growth inhibition is 61.4% in test [1]; 89.5% (active) in test [2]; 81.7% (active) in test [3]; 36.4% in test [4]; 80.5% (active) in test [5]; 92.3% (active) in test [6].
With `Cc1nc2ccccc2s1`, the growth inhibition was 25.1% in test [1]; 48.2% in test [2]; 7.9% in test [3]; 29% in test [4]; -1.35% in test [5]; 4.05% in test [6].
In the case of `CC1=C(O)/C(=C/C(C)CCC/C(C)=C/C=C/C(C)CCCc2ccoc2)OC1=O` (stereo not given), the growth inhibition is 3.05% in test [1]; -4.65% in test [2]; 2.9% in test [3]; 23.8% in test [4]; 7.45% in test [5]; 3.1% in test [6].
Regarding `CCOc1ccccc1NC(=O)C1=C(C)NC(C)=C(C(=O)Nc2ccccc2OCC)C1c1ccc([N+](=O)[O-])cc1`, the growth inhibition in test [1] was -20.3%; in test [2], 27.2%; in test [3] it was -3%; in test [4], -4.9%; in test [5], 30.8%; in test [6] it was -7.2%.
Turning to `COc1cc(C2c3cc4c(cc3OC(NC3CCCCC3)C2C)OCO4)cc(OC)c1OC` (stereo not given), the growth inhibition was -0.35% in test [1]; -9.4% in test [2]; -2.4% in test [3]; 27.8% in test [4]; 24.6% in test [5]; -20.9% in test [6].

Values taken from PubChem BioAssay (NCI).
